# Measurements taken from PubChem BioAssay AID624296 (National Center for Advancing Translational Sciences (NCATS), 2012).
# The whole screen tested about 350,000 compounds, of which about 9,900 (2.8%) were called active. Where a call stands in place of a potency, no number is given. Roughly 15% stayed inconclusive and do not appear here. Calls follow the shape of the dose curve; as a rule, active = well fitted activation curve with a large enough effect; inconclusive = small, poorly fitted or top-dose-only effect; inactive = no such curve, though single readings can be large or run the other way. The full list was thinned out, with actives kept by preference.
# Assay: A quantitative high throughput screen for small molecules that induce DNA re-replication in MCF 10a normal breast cells. Also: nearly all actives have a fitted effect of over 50% in size.
# Conditions: MCF 10A DNA re-replication, Hoechst nuclear intensity, 48 h; series mostly up to 46.1 µM
# Potency is read from the fitted curve at half-maximal effect.
row,SMILES,Potency
1,COc1ccc(/C=C/C(=O)OCC(=O)NC2CCCCCC2)cc1OC,inactive
2,O=C1CN(C(=O)COC(=O)/C=C/c2ccc(F)cc2)c2ccccc2N1,inactive
3,O=C(C1=C[C@H](c2coc3ccccc3c2=O)C[C@H](OCc2ccc(CO)cc2)O1)N1CCOCC1,inactive
4,CC12CCCCC1=CC(=O)CC2 (centres undefined),inactive
5,COc1ccc(Sc2nc(-c3ccccc3)ncc2OC)cc1,inactive
6,CC(C)COc1ccc(C(=O)NNC(=O)CCC(=O)c2cccs2)cc1,inactive
7,CC/C(=C(/c1ccccc1)c1ccc(OCC[N+](C)(C)C)cc1)c1ccccc1,inactive
8,COc1ccc(S(=O)(=O)N2CCOCC2)cc1NC(=O)Cc1coc2cc(C)ccc12,inactive
9,O=[N+]([O-])c1ccc(N=NNc2ccc([N+](=O)[O-])cc2)cc1,inactive
10,COc1ccc(OCCCC(=O)Nc2cccc(S(=O)(=O)N3CCCCCC3)c2)cc1,inactive
11,O=C(COC(=O)C1CCCO1)Nc1nc(-c2ccc(F)cc2)cs1 (centres undefined),inactive
12,Cn1c(N)cc(=O)n(C)c1=S,inactive
13,O=C(NCc1cccnc1)c1cn(-c2ccccc2)nc1-c1cccs1,inactive
14,CC1CCCN(CC(=O)Nc2cc(Cl)ccc2Oc2ccccc2)C1 (centres undefined),18.4 µM (active)
15,Cc1nn(-c2ccccc2)c(Cl)c1C(=O)Nc1ccccc1,inactive
16,COc1ccc(C2(C#N)CCC(C(=O)O)CC2)cc1OC1CCCC1 (centres undefined),inactive
17,COc1ccc(CCNC(=O)Cn2c(=O)n(CC3CCCO3)c(=O)c3ccccc32)cc1OC (centres undefined),inactive
18,N#Cc1c(-c2ccccc2)cc(-c2ccccc2)nc1SCC(=O)O,inactive
19,C/C=C/c1ccc(OCC(=O)NNC(=O)CN(C)S(=O)(=O)c2ccc(C)cc2)c(OC)c1,inactive
20,CC[C@]12c3[nH]c4ccc(OC)cc4c3CCN1C(=O)C(CC(=O)NCCN1CCOCC1)C[C@@H]2C(=O)N1CCN(C(=O)C2CC2)CC1 (some centres undefined),inactive
21,COc1cc(C2C(C(=O)c3ccc(C)o3)=C(O)C(=O)N2Cc2cccnc2)ccc1O (centres undefined),inactive
22,CCCN(CC1CC1)C(=S)NC(=O)c1ccccc1Br,inactive

row,SMILES,Potency
1,COc1ccc(/C=C2/CCCc3ccccc3C2=O)cc1,1.64 µM (active)
2,COc1ccc(-c2csc(Nc3ccccn3)n2)cc1,inactive
3,CC(=O)Nc1ccc(NC(=O)CCCNC(=O)c2ccc(Cl)cc2)cc1,inactive
4,COc1ccc(-c2cc(C(=O)NCCCN3CCCC3=O)c3ccccc3n2)cc1OC,inactive
5,Cc1occc1C(=O)Nc1cccc(S(=O)(=O)N2CCOCC2)c1,inactive
6,COc1ccccc1NS(=O)(=O)c1ccc(C)c(C(=O)NNC(=O)c2csc(N3CCOCC3)n2)c1,inactive
7,NC(=O)c1c(NC(=O)c2ccccc2)sc2c1CCCC2,18.4 µM (active)
8,CC(C)c1ccc(C=NNc2ccc([N+](=O)[O-])cn2)cc1,6.51 µM (active)
9,COc1cc(C)ccc1OCC(=O)OCC(=O)c1ccc[nH]1,inactive
10,CC(C)(C)c1ccc(/C=C/C(=O)Nc2ncccn2)cc1,inactive
11,O=C(CN1C(=O)NC2(CCCCCC2)C1=O)NCc1ccc(F)cc1,inactive
12,Cc1ccc(OCC(=O)Nc2ccc(NC(=O)c3cccs3)cc2)c(C)c1,20.6 µM (active)
13,CCc1[nH]nc(C(=O)N2CCCC(CO)(Cc3ccc(F)cc3F)C2)c1C (centres undefined),inactive
14,CC(=O)n1cc([C@@H]2C=C(C(=O)N3CCN(Cc4ccc5c(c4)OCO5)CC3)O[C@H](OCc3ccc(CO)cc3)C2)c2ccccc21,13 µM (active)
15,CCC(=O)N1CCc2cc(S(=O)(=O)NC(C(=O)N3CCc4ccccc4C3)C(C)C)ccc21 (centres undefined),inactive
16,CC(Oc1ccc(Br)cc1)C(=O)NC1CCCCCC1 (centres undefined),inactive
17,CC(C)Oc1ccc(CCC(=O)NNC(=S)NCc2ccccc2)cc1,inactive
18,COC(=O)c1c(NC(=O)COc2ccc(Cl)cc2Cl)sc2c1CC(C)(C)NC2(C)C,3.26 µM (active)
19,O=C1NN(c2ccccc2)C(=O)/C1=C/c1ccc(-c2cccc(C(=O)O)c2)o1,inactive
20,O=C(NCc1ccccc1)C1=C[C@H](C2CC2)C[C@H](OCc2ccc(CO)cc2)O1,inactive
21,CCn1c(SCC(=O)Nc2nccs2)nnc1-c1ccco1,inactive
22,CN(c1ccc(OCC(=O)O)cc1)S(=O)(=O)c1ccc2ccccc2c1,inactive

row,SMILES,Potency
1,CN(Cc1ccccc1)C(=O)COC(=O)/C=C/c1ccc2c(c1)OCO2,inactive
2,Cc1coc2c(O)cc3c(c12)OC1(N2CCCCC2)C(=O)NCCCC31 (centres undefined),18.4 µM (active)
3,CCOC(=O)c1sc2nc(SC)nc(-c3ccccc3)c2c1N,inactive
4,Cc1cccc(-c2ncc(CN3CCC(CO)(CCCc4ccccc4)CC3)cn2)c1,18.4 µM (active)
5,CCOc1cc(N2CCOCC2)c(OCC)cc1NC(=O)COc1cccc(Cl)c1,inactive
6,CC1(c2ccccc2)NC(=O)N(CC(=O)N2CC(=O)Nc3ccccc32)C1=O (centres undefined),inactive
7,CCOC(=O)CCCCCC(=O)Nc1ccc2c(c1)CC(=O)N([C@@H](C)CO)C[C@H](C)[C@@H](CN(C)Cc1ccccc1)O2,inactive
8,COc1ccc(NC(=O)CN(C)C(=O)c2cc(C3CC3)nn2-c2ccccc2)cc1,inactive
9,OCC(CO)(CO)NCc1ccc(-c2ccccc2)cc1,inactive
10,Cc1cc(C)c2nc(N3CCCC3)c(C#N)cc2c1,inactive
11,NC(=O)C(=O)N/N=C/c1ccc([N+](=O)[O-])o1,26.6 µM (active)
12,OCCCNc1nc(-c2ccccc2)c2cc(Cl)ccc2n1,8.2 µM (active)
13,COCCCNC(=O)CC1C[C@H](C(=O)N2CCCCC2)[C@@]2(CCc3ccccc3)c3[nH]c4ccccc4c3CCN2C1=O (some centres undefined),inactive
14,COc1cc(/C=C/C(=O)OCC(=O)NC2CC2)cc(OC)c1OC,inactive
15,N#Cc1ccccc1S(=O)(=O)N1CCN(Cc2c(O)ccc3ccccc23)CC1,inactive
16,CCC1CCCCN1C(=S)NC(=O)c1ccco1 (centres undefined),inactive
17,CN(C)c1ccc(/C=N/N(Cc2ccccc2)c2ccccc2)cc1,inactive
18,CCS(=O)(=O)c1cc([N+](=O)[O-])c(Sc2ccccc2N)s1,inactive
19,COc1ccc(S(=O)(=O)N2CCC(C(=O)NCc3ccco3)CC2)cc1C,inactive
20,O=C(Nc1ccncc1)c1ccc(Cl)c([N+](=O)[O-])c1,inactive
